Results from PubChem BioAssay AID1159580 (chemical genetic matrix, 2015).
In all, about 5,500 compounds went through this assay and about 2,000 (36%) were called active. Another 18% or so got no clear call; they are omitted. Cut-off read from the data, not from the text of the source: active = normalized growth mostly below about 0.91 (no sharp cut-off); inconclusive = no clear call, values can overlap the other calls; inactive = mostly above about 0.92. Some of the results follow.

Assay: chemical genetic growth profiling, strain panel (AID 1159580);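 note: tested at 20 µM; growth read once vehicle control cultures reached saturation at 30 °C; 1 = growth at the plate median or of vehicle wells; lower values mean less growth of the strain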
Settings: S. cerevisiae deletion strains, growth OD
[1] = locus YBR229C, strain ROT2, hits give low values
[2] = locus YDL101C, strain DUN1, hits give low values
[3] = locus YDR150W, strain NUM1, hits give low values
[4] = locus YEL061C, strain CIN8, hits give low values
[5] = locus YGR078C, strain PAC10, hits give low values
[6] = locus YHR030C, strain SLT2, hits give low values
[7] = locus YJL095W, strain BCK1, hits give low values
[8] = locus YJR043C, strain POL32, hits give low values
[9] = locus YJR075W, strain HOC1, hits give low values
[10] = locus YLR039C, strain RIC1, hits give low values
[11] = locus YLR262C, strain YPT6, hits give low values
[12] = locus YMR263W, strain SAP30, hits give low values
[13] = locus YNL153C, strain GIM3, hits give low values
[14] = locus YNL322C, strain KRE1, hits give low values
[15] = locus YOL006C, strain TOP1, hits give low values
[16] = locus YOR061W, strain CKA2, hits give low values
[17] = locus YPL055C, strain LGE1, hits give low values

Measured: normalized growth

C=C(C)C1(O)OC(=O)C=C1OC (centres undefined)
inactive: locus YBR021W, strain FUR4, hits give low values 0.995 | [1] 0.944 | locus YCL029C, strain bik1, hits give low values 0.977 | locus YDL035C, strain GPR1, hits give low values 0.987 | locus YDL074C, strain BRE1, hits give low values 1.01 | [2] 0.994 | locus YDL185W, strain tfp1, hits give low values 0.968 | locus YDL192W, strain arf1, hits give low values 0.984 | locus YDR101C, strain arx1, hits give low values 1 | [3] 0.986 | locus YDR162C, strain NBP2, hits give low values 0.961 | locus YDR318W, strain mcm21, hits give low values 0.981 | locus YDR388W, hits give low values 0.997 | locus YDR502C, strain sam2, hits give low values 0.996 | [4] 0.989 | locus YER110C, hits give low values 0.991 | locus YER155C, strain BEM2, hits give low values 0.996 | locus YER167W, strain BCK2, hits give low values 0.978 | locus YGL078C, strain dbp3, hits give low values 0.991 | locus YGL086W, strain mad1, hits give low values 1.03 | locus YGL248W, strain PDE1, hits give low values 0.978 | [5] 1.03 | locus YGR135W, strain pre9, hits give low values 0.983 | locus YGR252W, strain gcn5, hits give low values 0.98 | [6] 0.981 | locus YHR079C, strain IRE1 (second series), hits give low values 0.986 | locus YHR094C, strain hxt1, hits give low values 0.983 | locus YHR129C, strain ARP1, hits give low values 0.985 | locus YHR200W, strain rpn10, hits give low values 0.994 | locus YIL066C, strain RNR3, hits give low values 0.965 | locus YIL073C, strain SPO22, hits give low values 0.978 | locus YIL125W, strain kgd1, hits give low values 0.98 | locus YIR030C, strain dcg1, hits give low values 0.986 | [7] 1.06 | locus YJL134W, strain LCB3, hits give low values 0.981 | locus YJL168C, strain set2, hits give low values 0.992 | locus YJL187C, strain SWE1 (second series), hits give low values 1 | [8] 0.948 | [9] 1.03 | locus YKL009W, strain mrt4, hits give low values 1.01 | locus YKL068W, hits give low values 0.965 | locus YKL085W, strain MDH1 (second series), hits give low values 0.962 | locus YKL085W, strain MDH1, hits give low values 0.962 | locus YKL190W, strain CNB1, hits give low values 1 | locus YKR001C, strain vps1, hits give low values 0.995 | [10] 0.963 | locus YLR058C, strain SHM2, hits give low values 0.97 | locus YLR102C, strain apc9, hits give low values 0.99 | [11] 0.918 | locus YLR268W, strain sec22, hits give low values 1.04 | locus YLR330W, strain CHS5, hits give low values 0.992 | locus YLR342W, strain FKS1 (second series), hits give low values 0.985 | locus YLR371W, strain rom2, hits give low values 0.97 | locus YLR418C, strain cdc73, hits give low values 0.964 | locus YML016C, strain PPZ1, hits give low values 0.978 | locus YML032C, strain rad52, hits give low values 0.975 | locus YML124C, strain tub3, hits give low values 0.984 | locus YMR078C, strain ctf18, hits give low values 0.991 | locus YMR223W, strain ubp8, hits give low values 0.992 | [12] 1.01 | locus YMR307W, strain GAS1, hits give low values 0.947 | locus YNL067W, strain RPL9B, hits give low values 1.03 | locus YNL128W, strain TEP1, hits give low values 0.997 | [13] 1.02 | locus YNL233W, strain BNI4, hits give low values 1.04 | locus YNL250W, strain rad50, hits give low values 0.958 | locus YNL271C, strain bni1, hits give low values 0.989 | locus YNL298W, strain CLA4, hits give low values 1.02 | locus YNL307C, strain MCK1, hits give low values 0.999 | [14] 0.98 | locus YNR052C, strain pop2, hits give low values 1.01 | [15] 1.05 | locus YOL012C, strain htz1 1.2 | locus YOL147C, strain pex11, hits give low values 0.991 | [16] 0.964 | locus YOR069W, strain VPS5, hits give low values 0.985 | locus YOR136W, strain idh2, hits give low values 1 | locus YOR144C, strain elg1, hits give low values 0.981 | locus YOR184W, strain ser1, hits give low values 0.973 | locus YOR316C, strain cot1, hits give low values 0.994 | locus YPR119W, strain clb2, hits give low values 0.987 | locus YPR141C, strain kar3, hits give low values 0.977 | locus YPR163C, strain tif3, hits give low values 0.99 | locus YPR167C, strain met16, hits give low values 0.992 | strain wtn01, hits give low values 1.02

O=C1c2ccccc2-c2n[nH]c3cccc1c23
active: locus YAL040C, strain CLN3, hits give low values 0.674 | [9] 0.827 | [13] 0.345 | locus YNL175C, strain NOP13, hits give low values 0.621 | locus YNL197C, strain WHI3, hits give low values 0.826 | locus YNL224C, strain SQS1, hits give low values 0.654 | locus YOR083W, strain WHI5 (second series), hits give low values 0.504 | [17] 0.727
inactive: locus YDR363W, strain ESC2, hits give low values 0.906 | locus YER002W, strain NOP16, hits give low values 0.982 | [12] 0.981

O=S(=O)(Oc1ccc(-c2csnn2)cc1)c1ccccc1Cl
active: locus YLR113W, strain HOG1, hits give low values 0.854
inactive: locus YAR019C, strain CDC15, hits give low values 0.965 | locus YBL105C, strain PKC1, hits give low values 0.98 | locus YBR135W, strain CKS1, hits give low values 0.966 | locus YBR136W, strain MEC1, hits give low values 0.963 | locus YBR160W, strain CDC28, hits give low values 0.971 | locus YDL017W, strain CDC7, hits give low values 0.974 | locus YDL028C, strain MPS1, hits give low values 0.968 | [2] 0.956 | locus YDL108W, strain KIN28, hits give low values 0.967 | locus YDL132W, strain cdc53, hits give low values 0.971 | locus YDL214C, strain PRR2, hits give low values 0.939 | locus YDR052C, strain DBF4, hits give low values 0.978 | locus YDR054C, strain cdc34, hits give low values 0.979 | locus YDR226W, strain ADK1, hits give low values 0.969 | locus YDR477W, strain SNF1, hits give low values 0.94 | locus YER123W, strain YCK3, hits give low values 0.915 | locus YER133W, strain GLC7, hits give low values 0.939 | locus YFL009W, strain cdc4, hits give low values 0.973 | locus YFL029C, strain CAK1, hits give low values 0.963 | locus YFR003C, strain YPI1, hits give low values 0.972 | locus YFR019W, strain FAB1, hits give low values 0.913 | locus YFR028C, strain CDC14, hits give low values 0.957 | locus YGR040W, strain KSS1, hits give low values 0.934 | locus YGR052W, strain FMP48, hits give low values 0.969 | locus YGR092W, strain DBF2, hits give low values 0.935 | [6] 0.907 | locus YHR079C, strain IRE1, hits give low values 0.929 | locus YHR082C, strain KSP1, hits give low values 0.948 | locus YHR205W, strain SCH9, hits give low values 0.946 | locus YIL147C, strain SLN1, hits give low values 0.968 | [7] 0.936 | locus YJL128C, strain PBS2, hits give low values 0.938 | locus YJL157C, strain FAR1, hits give low values 0.947 | locus YJR016C, strain ILV3, hits give low values 0.978 | locus YJR066W, strain TOR1 (second series), hits give low values 0.909 | locus YJR066W, strain TOR1, hits give low values 0.921 | locus YKL048C, strain ELM1, hits give low values 0.988 | locus YKL067W, strain YNK1, hits give low values 0.933 | locus YKL101W, strain HSL1, hits give low values 0.951 | locus YKL193C, strain SDS22, hits give low values 0.967 | locus YKL203C, strain TOR2, hits give low values 0.989 | locus YLR133W, strain CKI1, hits give low values 0.947 | locus YLR403W, strain SFP1, hits give low values 0.927 | locus YML070W, strain DAK1, hits give low values 0.922 | locus YMR001C, strain CDC5, hits give low values 0.968 | locus YMR205C, strain PFK2 (second series), hits give low values 0.941 | locus YMR277W, strain FCP1, hits give low values 0.965 | locus YNL006W, strain LST8, hits give low values 0.981 | locus YNL020C, strain ARK1, hits give low values 0.973 | locus YNL161W, strain CBK1, hits give low values 0.969 | locus YNL183C, strain NPR1, hits give low values 0.896 | locus YNL207W, strain RIO2, hits give low values 0.971 | locus YNL222W, strain SSU72, hits give low values 0.975 | locus YNL307C, strain MCK1 (second series), hits give low values 0.96 | locus YOL078W, strain AVO1, hits give low values 0.974 | locus YOL136C, strain PFK27, hits give low values 0.916 | [16] 0.923 | locus YOR119C, strain RIO1, hits give low values 0.964 | locus YOR231W, strain MKK1, hits give low values 0.906 | locus YOR329C, strain SCD5, hits give low values 0.966 | locus YPL031C, strain PHO85, hits give low values 0.946 | locus YPL153C, strain RAD53, hits give low values 0.956 | locus YPL204W, strain HRR25, hits give low values 0.931 | locus YPL209C, strain IPL1, hits give low values 0.975 | locus YPL256C, strain CLN2, hits give low values 0.881 | locus YPR025C, strain CCL1, hits give low values 0.968 | locus YPR106W, strain ISR1, hits give low values 0.961 | locus YPR111W, strain DBF20, hits give low values 0.964 | strain NNK1, hits give low values 0.96 | strain TSCII, hits give low values 0.995

N/C(=N/OC(=O)c1ccccc1)c1ccc(-c2csnn2)cc1
inactive: locus YAL013W, strain DEP1, hits give low values 0.998 | [1] 0.988 | [2] 0.984 | locus YDL134C, strain PPH21, hits give low values 1.01 | [3] 0.965 | [4] 0.991 | [5] 1 | [6] 1.08 | locus YHR087W, strain rtc3, hits give low values 0.993 | locus YJL187C, strain SWE1, hits give low values 1.02 | [8] 1.01 | [9] 1.02 | [10] 1.03 | locus YLR058C, strain SHM2 (second series), hits give low values 1 | locus YLR085C, strain ARP6, hits give low values 1.01 | [11] 1.01 | locus YML094W, strain GIM5, hits give low values 0.993 | locus YMR219W, strain ESC1, hits give low values 1 | [12] 1.03 | [13] 1 | locus YNL298W, strain CLA4 (second series), hits give low values 1.01 | [14] 1.01 | locus YNR030W, strain Alg12, hits give low values 1 | [15] 1.07 | [17] 0.905 | locus YPL241C, strain CIN2, hits give low values 1 | locus YPR135W, strain CTF4, hits give low values 1.04
